# The antibiotic and cytotoxicity screens of Wong et al. (2023)
# The campaign covered roughly 39,000 compounds. About 1,500 (3.8%) were called active. This excerpt belongs to a sample that is enriched for actives.
# Test system: HSkMC (human skeletal muscle cells)
# Assay: cytotoxicity call (relative viability < 0.9)
# Conditions: 10 µM
row,SMILES,cytotoxicity call
1,C[C@@H]1CCCCO[C@H](CN(C)C(=O)c2ccccc2)[C@H](C)CN([C@@H](C)CO)C(=O)c2cc(NC(=O)Nc3ccc(F)cc3)ccc2O1,inactive
2,COc1ccc(CN(C)C[C@H]2OCCCC[C@H](C)Oc3ccc(NS(=O)(=O)c4ccc(OC)cc4)cc3C(=O)N([C@H](C)CO)C[C@H]2C)cc1,inactive
3,C[C@@H]1CN([C@H](C)CO)C(=O)c2c(c3ccccc3n2C)-c2ccccc2CO[C@@H]1CN(C)C(=O)Nc1cccc(Cl)c1Cl,active
4,C[C@@H]1CN([C@@H](C)CO)C(=O)c2c(c3ccccc3n2C)-c2ccccc2CO[C@H]1CN(C)Cc1cccc(C(F)(F)F)c1,inactive
5,Cc1ccc(S(=O)(=O)Nc2cccc3c2O[C@@H](CN(C)S(=O)(=O)c2cccs2)[C@H](C)CN([C@@H](C)CO)C3=O)cc1,inactive
6,COc1ccc2cc(S(=O)(=O)N[C@H](CC(=O)N[C@H](Cc3ccc(CN4[C@H](C)CCC[C@@H]4C)cc3)C(=O)N(C)C(C)C)c3ccc4c(c3)OCO4)ccc2c1,inactive
7,C[C@@H]1CCCCO[C@@H](CN(C)Cc2ccc(Cl)c(Cl)c2)[C@@H](C)CN([C@@H](C)CO)C(=O)c2cc(NC(=O)Cc3ccccc3)ccc2O1,inactive
8,COc1ccc(NC(=O)Nc2cccc3c2O[C@H](CN(C)Cc2ccc(-c4ccccc4)cc2)[C@H](C)CN([C@H](C)CO)C3=O)cc1,active
9,COC(=O)c1c(C(=O)OC)c2n(c(=O)c1-c1ccccc1)[C@@H]1c3ccccc3O[C@@](COCc3ccc(OC)cc3)([C@@H]1CO[Si](C)(C)C(C)(C)C)N2C,inactive
10,CN(C)CC#Cc1ccc([C@H]2[C@@H](CO)N3CCCCN(C(=O)CN(C)C)C[C@@H]23)cc1,inactive
11,C[C@H](CO)N1C[C@H](C)[C@@H](CN(C)C(=O)CCN2CCCCC2)Oc2ncc(C#Cc3ccccn3)cc2C1=O,inactive
12,C[C@@H]1CN([C@@H](C)CO)C(=O)c2cccc(NC(=O)C3CC3)c2O[C@@H]1CN(C)Cc1ccc(-c2ccccc2)cc1,inactive
13,COc1ccc(S(=O)(=O)Nc2ccc3c(c2)CC(=O)N([C@@H](C)CO)C[C@@H](C)[C@H](CN(C)S(C)(=O)=O)O3)cc1,inactive
14,C[C@H]1CN([C@@H](C)CO)C(=O)c2cc(NC(=O)Cc3ccccc3)ccc2O[C@@H]1CN(C)C(=O)Nc1cccc2ccccc12,inactive
15,COCC#Cc1ccc2c(c1)O[C@@H](CN(C)S(=O)(=O)c1ccc(F)cc1)[C@@H](C)CN([C@@H](C)CO)S2(=O)=O,active
16,Cc1ccc(S(=O)(=O)N(C)C[C@H]2Oc3c(NC(=O)C4CC4)cccc3C(=O)N([C@@H](C)CO)C[C@H]2C)cc1,inactive
17,C[C@@H]1CN([C@@H](C)CO)C(=O)c2cccc(NC(=O)Nc3ccc(C(F)(F)F)cc3)c2O[C@H]1CN(C)C(=O)NC1CCCCC1,active
18,Cc1cc(-c2cc(OC(=O)c3ccccc3)ccc2Cl)cc2nnc(Nc3ccc(OCCN4CCCC4)cc3)nc12,active
19,C[C@@H]1CN([C@H](C)CO)C(=O)c2cccc(NS(=O)(=O)c3ccccc3)c2O[C@@H]1CN(C)CC1CC1,inactive
20,C[C@H](CO)N1C[C@H](C)[C@H](CN(C)S(=O)(=O)c2cccc(F)c2)Oc2ncc(C#CC3(O)CCCC3)cc2C1=O,inactive

row,SMILES,cytotoxicity call
1,NCC1OC(OC2C(CO)OC(OC3C(O)C(N)CC(N)C3OC3OC(CN)C(O)C(O)C3N)C2O)C(N)C(O)C1O.O=S(=O)(O)O.O=S(=O)(O)O.O=S(=O)(O)O (stereo not drawn),inactive
2,O=C(C[C@H]1CC[C@@H](NC(=O)Cc2ccccn2)[C@@H](CO)O1)NCCCN1CCOCC1,inactive
3,NCCNc1cccc2ccccc12,inactive
4,O=C(C[C@@H]1C[C@H]2c3cc(NC(=O)NC4CCCC4)ccc3O[C@H]2[C@H](CO)O1)NCc1ccc(-c2ccccc2)cc1,active
5,COc1ccc([Si](C)(C)[C@@H]2[C@@H](CCO)O[C@]3(C(=O)N(Cc4ccc(N(C=O)c5ccccc5)cc4)c4ccccc43)[C@H]2C)cc1,inactive
6,C[C@@H]1CN([C@H](C)CO)C(=O)c2cc(NC(=O)Nc3cccc4ccccc34)ccc2O[C@@H]1CN(C)Cc1ccc2c(c1)OCO2,inactive
7,C[C@@H]1CN([C@@H](C)CO)C(=O)c2cccc(NC(=O)Nc3ccc(C(F)(F)F)cc3)c2O[C@@H]1CN(C)Cc1ccc2c(c1)OCO2,inactive
8,C[C@H]1CN([C@@H](C)CO)C(=O)c2cc(NC(=O)NC3CCCCC3)ccc2O[C@@H]1CN(C)Cc1ccc(-c2ccccc2)cc1,inactive
9,C[C@H](CO)N1C[C@H](C)[C@H](CN(C)C(=O)Nc2ccc(F)cc2)Oc2ccc(NC(=O)Nc3cccc4ccccc34)cc2C1=O,inactive
10,C[C@@H]1CN([C@@H](C)CO)C(=O)Cc2cc(NC(=O)Nc3ccc(C(F)(F)F)cc3)ccc2O[C@H]1CN(C)S(C)(=O)=O,inactive
11,O=C(C[C@H]1C[C@@H]2c3cc(NC(=O)c4ccc5c(c4)OCO5)ccc3O[C@@H]2[C@H](CO)O1)NCc1ccc(Oc2ccccc2)cc1,inactive
12,COc1ccc2c3c([nH]c2c1)[C@H](CO)N(C[C@]13CCN(CC1)C(=O)c1ccncc1)C(=O)c1ccncc1,inactive
13,NC(=O)c1ncn([C@@H]2O[C@H](CO)[C@@H](O)[C@H]2O)n1,inactive
14,COc1ccc(S(=O)(=O)Nc2ccc3c(c2)C(=O)N([C@H](C)CO)C[C@@H](C)[C@H](CN(C)Cc2ccc(Cl)c(Cl)c2)O3)cc1,active
15,CC(C)CC#Cc1ccc2c(c1)O[C@@H](CN(C)S(=O)(=O)c1ccc(F)cc1)[C@@H](C)CN([C@@H](C)CO)S2(=O)=O,inactive
16,C[C@@H]1CN([C@H](C)CO)C(=O)c2cccc(NC(=O)c3nc4ccccc4s3)c2O[C@H]1CN(C)Cc1ccc(C(F)(F)F)cc1,active
17,CN1CCN(Cc2ccc(NC(=O)Nc3ccc(Oc4cc(NC(=O)C5CC5)ncn4)cc3)cc2C(F)(F)F)CC1,active
18,C[C@H](CO)N1C[C@H](C)[C@H](CN(C)C(=O)Nc2cccc3ccccc23)Oc2ccc(NC(=O)Nc3ccc4c(c3)OCO4)cc2CC1=O,inactive
19,C[C@H](CO)N1C[C@H](C)[C@H](CN(C)C(=O)Nc2ccccc2)OCCCC[C@H](C)Oc2ccc(NS(=O)(=O)c3ccc(Cl)cc3)cc2C1=O,inactive
20,C#CCN(O[C@@H](/C=C/[C@@H](O)Cc1ccccc1)C1CC1)[C@@H](Cc1ccc(-n2cc(CCC(=O)NO)nn2)cc1)C(=O)OC,inactive

row,SMILES,cytotoxicity call
1,C[C@H]1CN([C@@H](C)CO)C(=O)c2c(c3ccccc3n2C)-c2ccccc2CO[C@H]1CN(C)C(=O)c1cc(Cl)cc(Cl)c1,inactive
2,CCCC(=O)N1CC[C@]2(CC1)CN([C@H](CO)c1c2c2ccc(cc2n1C)OC)C(=O)CN1CCOCC1,inactive
3,C[C@H](CO)N1C[C@H](C)[C@H](CN(C)Cc2ccc(C(F)(F)F)cc2)Oc2ccc(NS(=O)(=O)c3ccc(Cl)cc3)cc2CC1=O,active
4,CCN1C(=O)[C@H]2[C@H]3[C@H](O)[C@H](O)C/C(=N\OC[C@@H](O)COCc4ccco4)[C@@H]3CC[C@H]2C1=O,inactive
5,C[C@H]1CN([C@@H](C)CO)C(=O)c2cccc(NC(=O)c3nc4ccccc4s3)c2O[C@H]1CN(C)S(=O)(=O)c1cn(C)cn1,active
6,C[C@@H]1CN([C@H](C)CO)C(=O)c2cc(NC(=O)Nc3ccc(C(F)(F)F)cc3)ccc2O[C@@H]1CN(C)Cc1ccncc1,inactive
7,C[N+](C)(C)CCCCCC[N+](C)(C)C.[Br-].[Br-],inactive
8,C[C@@H]1CN([C@H](C)CO)C(=O)c2cc(NS(=O)(=O)c3ccc(Cl)cc3)ccc2O[C@@H]1CN(C)Cc1ccc(-c2ccccc2)cc1,active
9,CC(C)NC(=O)N(C)C[C@@H]1OCCCC[C@H](C)Oc2ccc(NC(=O)Nc3ccc(F)cc3)cc2C(=O)N([C@H](C)CO)C[C@@H]1C,inactive
10,Oc1ccc(F)c2ccccc12,inactive
11,C[C@H](CO)N1C[C@H](C)[C@@H](CN(C)C(=O)Nc2ccc(F)cc2)Oc2ccc(NC(=O)Nc3ccc(C(F)(F)F)cc3)cc2C1=O,inactive
12,C[C@H](CO)N1C[C@H](C)[C@H](CN(C)C(=O)Nc2ccc(C(F)(F)F)cc2)Oc2ccc(NC(=O)Nc3ccc(F)cc3)cc2C1=O,active
13,CC(C)C[C@H](NC(=O)CNC(=O)c1cc(Cl)ccc1Cl)B1OC(=O)C[C@](CC(=O)O)(C(=O)O)O1,active
14,COc1ccc(S(=O)(=O)N(C)C[C@H]2OCc3cnnn3CCCC(=O)N([C@H](C)CO)C[C@@H]2C)cc1,inactive
15,C[C@@H]1CN([C@H](C)CO)C(=O)c2cc(NC(=O)Cc3cn(C)c4ccccc34)ccc2O[C@@H]1CN(C)C(=O)Nc1cccc2ccccc12,active
16,C[C@@H]1CN([C@H](C)CO)C(=O)Cc2cc(NC(=O)Nc3cccc4ccccc34)ccc2O[C@@H]1CN(C)S(=O)(=O)c1ccc(F)cc1,inactive
17,C[C@H]1CN([C@@H](C)CO)C(=O)c2cccc(NC(=O)Nc3ccc(F)cc3)c2O[C@H]1CN(C)Cc1ccc(Cl)c(Cl)c1,inactive
18,CCCC#Cc1cnc2c(c1)C(=O)N([C@H](C)CO)C[C@H](C)[C@H](CN(C)S(=O)(=O)c1cn(C)cn1)O2,inactive
